From PubChem BioAssay AID1347420 (Sanford-Burnham Center for Chemical Genomics, 2020)
Among all 1,300 compounds or so, about 980 (75%) were called active. About 4% were inconclusive and are not listed. The list shows a part of the results.

Molecular target: Sulfhydryl oxidase 1 (Homo sapiens) (UniProt O00391)
Experiment: QSOX1 enzyme inhibitors, primary screen, biochemical, HyperBlu H2O2 luminescence, HTS (AID 1347420); note: values above 100% were filed as inconclusive
Conditions: recombinant QSOX1, HyperBlu H2O2 luminescence; at 12.5 µM; active compounds read high; active = any value above zero

Sequence of Sulfhydryl oxidase 1 (Homo sapiens) (O00391 whole entry, looked up): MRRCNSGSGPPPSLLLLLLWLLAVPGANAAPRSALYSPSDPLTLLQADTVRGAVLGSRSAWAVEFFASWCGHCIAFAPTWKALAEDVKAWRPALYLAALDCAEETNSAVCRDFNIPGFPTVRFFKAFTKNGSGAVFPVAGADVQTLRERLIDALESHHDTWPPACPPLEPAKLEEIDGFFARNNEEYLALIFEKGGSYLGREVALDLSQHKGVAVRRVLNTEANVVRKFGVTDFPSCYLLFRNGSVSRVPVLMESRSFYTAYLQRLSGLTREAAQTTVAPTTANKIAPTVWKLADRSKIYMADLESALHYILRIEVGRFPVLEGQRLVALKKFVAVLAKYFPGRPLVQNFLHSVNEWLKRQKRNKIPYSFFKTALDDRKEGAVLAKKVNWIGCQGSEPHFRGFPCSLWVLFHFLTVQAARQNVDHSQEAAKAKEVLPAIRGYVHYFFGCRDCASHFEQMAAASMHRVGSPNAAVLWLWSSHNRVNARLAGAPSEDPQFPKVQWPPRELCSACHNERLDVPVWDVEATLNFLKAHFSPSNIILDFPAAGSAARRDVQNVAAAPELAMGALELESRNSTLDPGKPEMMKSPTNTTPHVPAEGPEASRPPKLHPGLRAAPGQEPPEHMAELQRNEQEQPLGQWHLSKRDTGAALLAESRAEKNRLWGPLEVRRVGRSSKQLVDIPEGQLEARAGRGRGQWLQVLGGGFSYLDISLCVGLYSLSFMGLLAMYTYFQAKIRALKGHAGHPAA

Row | SMILES | inhibition
1 | N[C@H](C(=O)O)[C@H]1C[C@@H]1C(=O)O | 20.9% (active)
2 | COCc1nc2c([nH]1)c(=O)n(C)c(=O)n2CC(C)C | 3% (active)
3 | NCCCCC(=O)O | 19.4% (active)
4 | CN1Cc2sccc2C(c2ccc(O)c(O)c2)C1 (configuration not stated) | 84.1% (active)
5 | Nc1ncnc2c1nc(Sc1ccc(Cl)cc1)n2C1OC2COP(=O)(O)O[C@@H]2[C@@H]1O (some centres not stated) | 7.4% (active)
6 | CCN(CC)CCOC(=O)c1ccc(N)cc1 | -5.5% (inactive)
7 | CN1CCN2c3ccccc3Cc3ccccc3C2C1 (configuration not stated) | 9.7% (active)
8 | CCCCNc1cc(C(=O)O)cc(S(N)(=O)=O)c1Oc1ccccc1 | -9.6% (inactive)
9 | CCCCOC(=O)NS(=O)(=O)c1sc(CC(C)C)cc1-c1ccc(Cn2c(CC)nc3c(C)cc(C)nc32)cc1 | 15.1% (active)
10 | CNCCC(Oc1ccccc1OC)c1ccccc1 (configuration not stated) | 2.8% (active)
11 | COc1ccc(NC(=O)c2ccc(-c3ccc(-c4noc(C)n4)cc3C)cc2)cc1N1CCN(C)CC1 | 3.7% (active)
12 | CC(C)NCC(O)COc1cccc2[nH]ccc12 (configuration not stated) | 8% (active)
13 | Nc1nc2c(ncn2COC(CO)CO)c(=O)[nH]1 | 10.7% (active)
14 | CC(C)(Oc1ccc(CCNC(=O)c2ccc(Cl)cc2)cc1)C(=O)O | 5.4% (active)
15 | Cc1cc(O)c2c(c1)C(=O)c1cc(O)cc(O)c1C2=O | 17.7% (active)
16 | O=C(O)CNC(=O)C(CS)Cc1ccccc1 (configuration not stated) | 3.5% (active)
17 | NC(N)=NC(N)=Nc1ccccc1 | 6% (active)
18 | COc1cc([C@@H]2c3cc4c(cc3[C@@H](O[C@@H]3O[C@@H]5CO[C@@H](C)O[C@H]5[C@H](O)[C@H]3O)[C@H]3COC(=O)[C@H]23)OCO4)cc(OC)c1O | 31.7% (active)
19 | CCN1CCC[C@H]1CNC(=O)c1cc(S(N)(=O)=O)ccc1OC | 1% (active)
20 | CC(/C=C/c1cccc(Oc2ccc(F)cc2)c1)N(O)C(N)=O (configuration not stated) | 17.2% (active)
21 | CCCNC(=O)NS(=O)(=O)c1ccc(Cl)cc1 | 0.5% (active)
22 | CC(C)CC(NP(=O)(O)O[C@@H]1O[C@@H](C)[C@H](O)[C@@H](O)[C@H]1O)C(=O)NC(Cc1c[nH]c2ccccc12)C(=O)O (some centres not stated) | 59.4% (active)
23 | CN[C@H](CC(=O)O)C(=O)O | 15.9% (active)

Row | SMILES | inhibition
24 | NC1(C(=O)O)CCc2cc(C(=O)O)ccc21 (configuration not stated) | 11.9% (active)
25 | OCCN1CCN(CC/C=C2/c3ccccc3Sc3ccc(C(F)(F)F)cc32)CC1 | 3.4% (active)
26 | NC[C@H](O)c1ccc(O)c(O)c1 | 55.1% (active)
27 | CCCCN1CCC(n2c(=O)[nH]c3ccccc32)CC1 | 16.3% (active)
28 | O=C(CCCN1CCC(O)(c2ccc(Cl)cc2)CC1)c1ccc(F)cc1 | 4.3% (active)
29 | Nc1ncnc2c1ncn2[C@@H]1O[C@H](CO)[C@H](O)C1O (some centres not stated) | 13.8% (active)
30 | COC(=O)C1=C(C)NC(C)=C(C(=O)OC)C1c1ccccc1[N+](=O)[O-] | 54.9% (active)
31 | C=C/C(C)=C/[C@@]1(C)SC(=O)C(C)=C1O | 13.4% (active)
32 | CCC(C)N(C)C(=O)c1cc2ccccc2c(-c2ccccc2Cl)n1 (configuration not stated) | 14% (active)
33 | CCCCC[C@H](CC(=O)NO)C(=O)N[C@H](C(=O)N1CCC[C@H]1CO)C(C)C | -27.8% (inactive)
34 | Nc1ncn([C@@H]2O[C@H](CO)[C@H](O)C2O)c(=O)n1 (some centres not stated) | 21.3% (active)
35 | CC1CN(S(=O)(=O)c2cccc3cnccc23)CCN1 (configuration not stated) | 4.9% (active)
36 | C=C1C(=O)O[C@@H]2[C@H]3O[C@]3(C)CCC=C(C)CC[C@@H]12 | -3.6% (inactive)
37 | CC(C)NCC(O)c1cc(O)cc(O)c1 (configuration not stated) | 8.3% (active)
38 | NCCCCN=C(N)N | 15.4% (active)
39 | CSc1ccc(C(=O)c2[nH]c(=O)[nH]c2C)cc1 | -9% (inactive)
40 | NC(Cc1cccc(-c2ccccc2CP(=O)(O)O)c1)C(=O)O (configuration not stated) | 5.3% (active)
41 | CN1CCC[C@H]1c1cccnc1 | 2.5% (active)
42 | N=C(N)SCCc1ccc(CCSC(=N)N)cc1 | 9% (active)
43 | C=C[C@H]1CN2CC[C@@H]1C[C@@H]2[C@H](O)c1ccnc2ccc(OC)cc12 | 4.7% (active)
44 | CCCCCN(CCCCC)C(=O)C(CCC(=O)O)NC(=O)c1ccc(Cl)c(Cl)c1 (configuration not stated) | 13.5% (active)
45 | Cc1cc2c(cc1Cl)N(C(=O)Nc1ccc(Oc3cccnc3C)nc1)CC2 | 2.9% (active)
46 | O=C(O)c1cccnc1Nc1cccc(C(F)(F)F)c1 | 3.2% (active)

Row | SMILES | inhibition
47 | CCCCS(=N)(=O)CC[C@H](N)C(=O)O (some centres not stated) | -12.9% (inactive)
48 | O=C(O)c1cc(=O)cc(C(=O)O)[nH]1 | 10.2% (active)
49 | Fc1cccc(/C=N/N=C/c2cccc(F)c2)c1 | -1.8% (inactive)
50 | CCOC(=O)c1cnc2c(cnn2CC)c1NN=C(C)C | 19.1% (active)
51 | OCC1O[C@H](O)C(Cl)C(O)C1O (some centres not stated) | 23.9% (active)
52 | CNCCCN1c2ccccc2CCc2ccccc21 | 34.2% (active)
53 | CCCCc1oc2ccccc2c1C(=O)c1cc(I)c(OCCN(CC)CC)c(I)c1 | 18% (active)
54 | COc1cc2c(CCNC(C)=O)c[nH]c2cc1Cl | 14.3% (active)
55 | NCCCCCCCCCCN | 12.8% (active)
56 | CC(N)C1CCC(C(=O)Nc2ccncc2)CC1 (configuration not stated) | 23% (active)
57 | CO/N=C(\C(=O)N[C@@H]1C(=O)N2C(C(=O)O)=C(COC(C)=O)CS[C@H]12)c1csc(N)n1 | 26.2% (active)
58 | Cn1c(=O)c2[nH]c(C3CCCC3)nc2n(C)c1=O | 7.5% (active)
59 | C[C@@H](O)[C@H]1C(=O)N2C(C(=O)O)=C(SCCN=CN)C[C@H]12 | 17.6% (active)
60 | CCN(CC)CCNC(=O)c1ccc(NS(C)(=O)=O)cc1 | 9.7% (active)
61 | CC1(C)NC(=O)N(c2ccc([N+](=O)[O-])c(C(F)(F)F)c2)C1=O | -8.3% (inactive)
62 | Cn1c(=O)c2[nH]c(-c3ccccc3)nc2n(C)c1=O | 14.7% (active)
63 | COc1ccccc1N1CCN(CCCCNC(=O)c2ccc3ccccc3c2)CC1 | 36.1% (active)
64 | COc1cc2nc(N(C)CCCNC(=O)C3CCCO3)nc(N)c2cc1OC (configuration not stated) | 0.2% (active)
65 | COc1ccc(NC=O)c(C(=O)CCNC(C)=O)c1 | -9.8% (inactive)
66 | CC12C(=O)OC(=O)C1(C)C1CCC2O1 (configuration not stated) | 1.8% (active)
67 | COc1ccc2c(c1OC)C(=O)O[C@@H]2[C@H]1c2c(cc3c(c2OC)OCO3)CCN1C | 14.1% (active)
